Several values for one entry are separate records, joined by “and”; a condition that tells them apart may be missing. Equal entries are not always repeated. Results filed as inconclusive are left out. Activity calls are given as the source filed them. The call rests on the fitted dose curve; in most records, active means well fitted inhibition curve with a large enough effect; inconclusive means small, poorly fitted or top-dose-only effect; inactive means flat fitted curve, though single readings scatter. Where a SMILES comes first, the peptide text is derived from it. [ ]: non-standard residue; d: D form. pGlu = O=C1CC[C@@H](C(=O)O)N1
What was measured:
[1] = Drug repurposing screens with cells derived from glioblastoma tumor samples (AID 1345199); conditions: GBM patient neurospheres viability, ATP luminescence, 48 h; further: nearly all actives have a fitted effect of over 40% in size
Summary of the method: (§1)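 Primary testing used CD133+ neurospheres from four GBM patients, seven concentrations, 48 h exposure and ATP-based viability; confirmation added three slower-growing patient lines.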

astro = control astrocytes; experiment: as above; conditions: viability, ATP luminescence, 48 h; series mostly up to 45.9 µM
Summary of the method: as §1

[2] = at 45.9 µM (top of the series), tumour line B
[3] = at 45.9 µM (top of the series), tumour line D
[4] = at 46 µM (top of the series), tumour line A
[5] = at 46.1 µM (top of the series), tumour line C
[6] = at 20 µM (top of the series), tumour line C
[7] = at 21.2 µM (top of the series), tumour line B
[8] = at 21.2 µM (top of the series), tumour line D
[9] = at 21.3 µM (top of the series), tumour line A
On the % scale 0 is the no-effect control and ±100 the full control effect.

CC1(C)[C@H]2CC[C@]1(C)[C@H](O)C2
inactive: activity, negative = cell killing [1, 2] -3.63% | activity, negative = cell killing [1, 3] -3.69% | activity, negative = cell killing [1, 4] -22.7% | activity, negative = cell killing [1, 5] -20.6% | Potency (astro)

Nc1nc2c(c(=O)[nH]1)N(C=O)C(CNc1ccc(C(=O)N[C@@H](CCC(=O)O)C(=O)O)cc1)CN2 (stereo not given in full)
inactive: activity, negative = cell killing [1, 6] -2.81% | activity, negative = cell killing [1, 7] -5.52% | activity, negative = cell killing [1, 8] -5.96% | activity, negative = cell killing [1, 9] -10.3% | Potency (astro)

NC[C@H]1O[C@H](O[C@H]2[C@H](O)[C@@H](O[C@H]3O[C@H](CO)[C@@H](O)[C@H](N)[C@H]3O)[C@H](N)C[C@@H]2N)[C@H](N)C[C@@H]1O
inactive: activity, negative = cell killing [1, 6] 1.26% | activity, negative = cell killing [1, 7] -9.72% | activity, negative = cell killing [1, 8] -3.61% | activity, negative = cell killing [1, 9] -18.4% | Potency (astro)

O=C(CO)[C@@H](O)[C@H](O)[C@@H](O)C(=O)O
inactive: activity, negative = cell killing [1, 2] -4.69% | activity, negative = cell killing [1, 3] -4.84% | activity, negative = cell killing [1, 4] -22.3% | activity, negative = cell killing [1, 5] -9.16% | Potency (astro)

CC[C@H](C)[C@H](NC(=O)[C@H](Cc1ccccc1)NC(=O)[C@H](C)NC(=O)[C@H](CC(=O)O)NC(=O)[C@H](CCCCN)NC(=O)[C@H](CO)NC(=O)[C@@H]1CCCN1C(=O)[C@@H]1CCC(=O)N1)C(=O)NCC(=O)N[C@@H](CC(C)C)C(=O)N[C@@H](CCSC)C(N)=O ([pGlu]PSKDAFIGLM-NH2)
inactive: activity, negative = cell killing [1, 2] -11.4% | activity, negative = cell killing [1, 3] 13.8% | activity, negative = cell killing [1, 4] -9.58% | activity, negative = cell killing [1, 5] -14.3% | Potency (astro)

CC(C)[C@@H]1CC[C@@H](C)C[C@H]1OC(=O)c1ccccc1O
inactive: activity, negative = cell killing [1, 2] -16.3% | activity, negative = cell killing [1, 3] -12.7% | activity, negative = cell killing [1, 4] -21.2% | activity, negative = cell killing [1, 5] -34.9% | Potency (astro)

CC(=O)Oc1cccc(C(=O)O)c1OC(C)=O
inactive: activity, negative = cell killing [1, 2] -9% | activity, negative = cell killing [1, 3] -8.06% | activity, negative = cell killing [1, 4] -12.3% | activity, negative = cell killing [1, 5] -14.6% | Potency (astro)

Cc1cc(C(=O)NCCc2ccc(S(=O)(=O)NC(=O)NN3CCCCCC3)cc2)no1
inactive: activity, negative = cell killing [1, 2] -15.9% | activity, negative = cell killing [1, 3] -13.6% | activity, negative = cell killing [1, 4] -31.1% | activity, negative = cell killing [1, 5] -10.9% | Potency (astro)

CCC(=O)OC(OP(=O)(CCCCc1ccccc1)CC(=O)N1C[C@H](C2CCCCC2)C[C@H]1C(=O)O)C(C)C (stereo not given in full)
inactive: activity, negative = cell killing [1, 2] -7.98% | activity, negative = cell killing [1, 3] -19.4% | activity, negative = cell killing [1, 4] -12.6% | activity, negative = cell killing [1, 5] -19% | Potency (astro)

CCC(C)[C@@H](N)C(=O)O (stereo not given in full)
inactive: activity, negative = cell killing [1, 2] -9.25% | activity, negative = cell killing [1, 3] -6.09% | activity, negative = cell killing [1, 4] -16.7% | activity, negative = cell killing [1, 5] 10.2% | Potency (astro)

CN(C)C=Nc1c(I)cc(I)c(CCC(=O)O)c1I
inactive: activity, negative = cell killing [1, 2] -15.9% | activity, negative = cell killing [1, 3] 6.53% | activity, negative = cell killing [1, 4] -8.71% | activity, negative = cell killing [1, 5] -9.66% | Potency (astro)

C[C@@H]1C/C=C/C=C/C=C/C=C/[C@H](O[C@@H]2O[C@H](C)[C@@H](O)[C@H](N)[C@@H]2O)C[C@@H]2O[C@](O)(C[C@@H](O)C[C@H]3O[C@@H]3/C=C/C(=O)O1)C[C@H](O)[C@H]2C(=O)O
inactive: activity, negative = cell killing [1, 2] -13.9% | activity, negative = cell killing [1, 3] -5.09% | activity, negative = cell killing [1, 4] -20.3% | activity, negative = cell killing [1, 5] -13.5% | Potency (astro)

CN[C@@H]1[C@@H](O)[C@@H](O[C@@H]2[C@@H](O)[C@H](O[C@H]3O[C@H](CN)[C@@H](O)[C@H](O)[C@H]3O)[C@@H](N)C[C@H]2NC(=O)C(O)CN)OC[C@]1(C)O (stereo not given in full)
inactive: activity, negative = cell killing [1, 2] -11% | activity, negative = cell killing [1, 3] -1.91% | activity, negative = cell killing [1, 4] 4.63% | activity, negative = cell killing [1, 5] 1.73% | Potency (astro)

O=C1NCCN1c1ncc([N+](=O)[O-])s1
inactive: activity, negative = cell killing [1, 6] -26.4% | activity, negative = cell killing [1, 7] -0.147% | activity, negative = cell killing [1, 8] -24% | activity, negative = cell killing [1, 9] -10.3% | Potency (astro)

CCN(CC)CCOC[C@H]1O[C@@H](O)[C@H](OCCN(CC)CC)[C@@H](O)[C@@H]1O
inactive: activity, negative = cell killing [1, 2] -9.61% | activity, negative = cell killing [1, 3] -16.5% | activity, negative = cell killing [1, 4] -26.4% | activity, negative = cell killing [1, 5] -24.8% | Potency (astro)

NC(=O)[C@@H]1CCCN1C(=O)[C@H](Cc1cnc[nH]1)NC(=O)[C@@H]1CCC(=O)N1
inactive: activity, negative = cell killing [1, 2] -8.63% | activity, negative = cell killing [1, 3] 6.97% | activity, negative = cell killing [1, 4] -26.1% | activity, negative = cell killing [1, 5] 5.62% | Potency (astro)

CN1c2c(nc(N)[nH]c2=O)NCC1CNc1ccc(C(=O)NC(CCC(=O)O)C(=O)O)cc1 (stereo not given)
inactive: activity, negative = cell killing [1, 2] -12% | activity, negative = cell killing [1, 3] -5.57% | activity, negative = cell killing [1, 4] -17.5% | activity, negative = cell killing [1, 5] -2.53% | Potency (astro)

NC(=O)CC[C@@H]1NC(=O)[C@H](Cc2ccccc2)NC(=O)[C@H](Cc2ccc(O)cc2)NC(=O)[C@@H](N)CSSC[C@@H](C(=O)N2CCC[C@H]2C(=O)N[C@@H](CCCN=C(N)N)C(=O)NCC(N)=O)NC(=O)[C@H](CC(N)=O)NC1=O
inactive: activity, negative = cell killing [1, 2] -4.7% and -11.9% | activity, negative = cell killing [1, 3] -8.98% and -1.09% | activity, negative = cell killing [1, 4] -23.2% | activity, negative = cell killing [1, 5] 9.23% and 16.1% | Potency (astro)

Source: PubChem BioAssay (NCATS)
